Laboratory results: PubChem BioAssay (NCI)
Where “and” joins values, the source holds several entries; their conditions need not be identical. Equal entries are not always repeated. About 83,000 compounds went through this panel and 20% of them were active in at least one assay; those are over-represented in the sample as a whole.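 48-hour exposure, single concentration, 96-well plates; percent growth endpoint where 0 means no net growth. Active: below 10.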 Calls of active or inactive are those of the source.

These compounds were tested on HL-60(TB) leukemia (assay: NCI-60 one-dose screen, 48 h (100 = growth as untreated, 0 = no growth, -100 = all killed)). Settings: 10 µM unless noted.
For `CCCCCn1sc(=O)n(Cc2ccc(CNC(=O)C(C)c3ccc(CC(C)C)cc3)cc2)c1=O` (stereo not given), the growth was 102% (inactive) and -34.5% (active).
`N#Cc1ccc(NC(=O)c2ccc3cccnc3c2O)cc1` was tested, and the growth was 4.59% (active).
With `Nc1c2ccccc2nc2ccccc12` the growth was 21% (inactive) and 9.95% (active) and 47.7% (inactive).
`Cn1cc(-c2csc(-c3c[nH]c4ccc(Br)cc34)n2)c2cnccc21` was tested, and the growth was -56.6% (active).
`CC(C)(C)OC(=O)N1CCCN(CCNc2nccc(-c3c(-c4cccc(O)c4)nc4sccn34)n2)S1(=O)=O` was tested, and the growth was 104% (inactive).
In the case of `O=C(COc1ccc(/C=C2\Oc3ccccc3C2=O)cc1)Nc1nc2c(s1)CCCC2`, the growth is reported as -72.2% (active).
`O=C1Nc2ccc(F)cc2/C1=C\c1c(-c2ccccc2)nc2ccccn12` was tested, and the growth was 56.4% (inactive).
For `Cc1ccc(C2CC(c3ccc(Nc4nc(NCCO)nc(NCCO)n4)cc3)=NN2c2ccc(Cl)cc2)cc1` (stereo not given), the growth was 80.7% (inactive).
For `O=C(CN1CCN(c2cc3c(cc2F)c(=O)c(C(=O)N/N=C/c2ccccc2O)cn3C2CC2)CC1)N/N=C\c1ccccc1O`, the growth was 1.69% (active).
With `Cc1cc(N2CCCC2)nc(N(CCCNc2ccnc3cc(Cl)ccc23)Cc2ccc3c(c2)OCO3)n1` the growth was -62.9% (active).
For `COc1ccc2c(O)c(/C=C3\N=Nc4ccccc43)oc2c1C[C@@H]1CCNC[C@H]1F`, the growth was 61% (inactive).
With `Oc1ccc(-c2cnc(-c3ccccc3)[nH]2)c(O)c1` the growth was 101% (inactive).
For `COc1ccc2nc(Cl)cc(C)c2c1`, the growth was 89.3% (inactive) and 9.88% (active).
In the case of `O=C1C=C(Nc2ccccc2)c2ccccc2C1=O`, the growth is reported as 79.5% (inactive) and 101% (inactive).
`COc1ccc(C2SC(C)C(=O)N2CCc2cccs2)cc1OC` (stereo not given) was tested, and the growth was 74.5% (inactive).
`O=c1c2cccc3c(Nc4ccc(F)cc4)ccc(c32)c2nc3ccccc3n12` was tested, and the growth was 124% (inactive).
With `CCNCCNc1cc(-c2ccc(Cl)cc2)c(C#N)c2nc3ccccc3n12` the growth was -60.4% (active).
`Cc1ccc2c3c(c(=O)[nH]c2c1)C1(C(C#N)=C(N)O3)c2cc(Br)ccc2-c2ccc(Br)cc21` was tested, and the growth was 83.7% (inactive).
With `O=C(c1cc(-c2ccc(Cl)cc2)nc2ccccc12)N1N=C(c2ccccc2)CC1c1cc(-c2ccccc2)nn1-c1ccccc1` (stereo not given) the growth was 91.6% (inactive).
`CN1CCN(Cc2ccc(NC(=O)c3cnc(F)c(C#Cc4cnc(N)c5ncccc45)c3)cc2C(F)(F)F)CC1` was tested, and the growth was -9.84% (active).
In the case of `CN1CCN(CCC=C2c3ccccc3Sc3ccc(S(=O)(=O)N(C)C)cc32)CC1`, the growth is reported as 91.3% (inactive) and 80.6% (inactive).
`OCc1n(Cc2ccc3ccccc3c2)cc[n+]1Cc1ccc2ccccc2c1` was tested, and the growth was 6.82% (active).
With `CCOC(=O)C1=C(N)Oc2c(sc3c(C)cccc23)C1c1ccc(OC)cc1` (stereo not given) the growth was 1.54% (active).
For `FC(F)(F)c1cccc(Nc2nc3ccccc3nc2Nc2cccc(C(F)(F)F)c2)c1`, the growth was -48.9% (active).
For `Cc1ccc(F)c(NC(=O)Nc2ccc(-c3cccc4[nH]nc(N)c34)cc2)c1`, the growth was 7.97% (active).
In the case of `O=C1/C(=C/c2ccc(-c3ccc(Br)cc3)o2)SC(=S)N1CCc1ccc(O)cc1`, the growth is reported as 44.3% (inactive).
In the case of `CN(C)c1ccc(/C=C/c2ccnc3ccccc23)cc1N`, the growth is reported as 43.5% (inactive).
With `CCOC(=O)C(=Cc1cccc(Br)c1)C(=O)OCC` the growth was -6.91% (active).
`Cc1ccc(/C=C2\SC(=S)N(c3ccc(F)cc3)C2=O)o1` was tested, and the growth was 82.8% (inactive).
For `Cc1[nH]c(=O)[nH]c(=O)c1Br`, the growth was 129% (inactive).
`Oc1ccc(Cl)cc1/C=N\NC(=S)N/N=C/c1cc(Cl)ccc1O` was tested, and the growth was 12.2% (inactive).
In the case of `COc1ccc2c(c1)NC1=C(C(=O)OC1)C2c1cc(OC)c2c(c1)OCO2` (stereo not given), the growth is reported as 0.722% (active).
With `Cc1cc(N(CCNc2ccnc3cc(Cl)ccc23)Cc2ccco2)nc(Cl)n1` the growth was -61.9% (active).
With `[2H]c1nc(Nc2ncc(F)c(-c3cc(F)c4nc(C)n(C(C)C)c4c3)n2)c([2H])c([2H])c1CN1CCN(C([2H])([2H])C([2H])([2H])[2H])CC1` the growth was 34.6% (inactive).
In the case of `CCc1ncnc2c1ccn2C(C)c1ccc(OC)c(F)c1` (stereo not given), the growth is reported as 31.7% (inactive).
In the case of `COc1cccc(-c2nn(-c3ccccc3)cc2-c2ccnc(NCCNC(=O)Nc3cccc(C(F)(F)F)c3)c2)c1`, the growth is reported as 2.15% (active).
In the case of `COCCNC(=O)c1ccc(-c2nc3ccc4[nH]ncc4c3c3c2CCCC3)cc1`, the growth is reported as 11.4% (inactive).
`Cc1nnc(/N=C2\NC(=O)/C(=C/c3ccc(N(C)C)cc3)S2)s1` was tested, and the growth was 99.6% (inactive).
For `COc1ccc(NC(=O)c2cc(OC)c(OC)c(OC)c2)cc1O`, the growth was 32.5% (inactive).
With `COc1cc(-c2nc3cc(Cl)c(Cl)cc3[nH]2)ccc1OCC(=O)NN` the growth was 82% (inactive).
